Source: ChEMBL document CHEMBL3988442, “University of Dundee, Small-Polar-MMV Screening Library” (2021)

Key:
[1] = biological target: T1, Aspartate--tRNA(Asp/Asn) ligase (Mycobacterium tuberculosis (strain ATCC 25618 / H37Rv)) (UniProt P9WFW3); assay: Assay for Asp RNA synthetase-1 from Mycobacterium tuberculosis; assay type: functional; design: scale not given: direction of the effect not stated beside the values; conditions: 30 µM; note: in the data most compounds retested in dose-response had high values
T1 sequence (whole entry): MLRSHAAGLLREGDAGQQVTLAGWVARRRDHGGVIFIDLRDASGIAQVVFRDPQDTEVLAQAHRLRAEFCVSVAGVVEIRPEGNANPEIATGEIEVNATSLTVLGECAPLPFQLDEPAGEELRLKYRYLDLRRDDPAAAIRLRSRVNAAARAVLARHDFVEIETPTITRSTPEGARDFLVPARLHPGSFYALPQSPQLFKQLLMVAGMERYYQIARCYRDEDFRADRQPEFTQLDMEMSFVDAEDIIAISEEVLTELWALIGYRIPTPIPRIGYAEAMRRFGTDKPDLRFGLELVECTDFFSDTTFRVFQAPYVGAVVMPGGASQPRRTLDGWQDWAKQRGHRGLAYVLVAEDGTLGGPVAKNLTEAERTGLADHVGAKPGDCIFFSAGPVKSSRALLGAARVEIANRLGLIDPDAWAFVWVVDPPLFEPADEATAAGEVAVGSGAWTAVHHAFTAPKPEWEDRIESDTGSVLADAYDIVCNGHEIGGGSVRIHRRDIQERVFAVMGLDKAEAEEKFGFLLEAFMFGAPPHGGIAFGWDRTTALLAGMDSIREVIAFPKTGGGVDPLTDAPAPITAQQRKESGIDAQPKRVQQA

[2] = biological target: Shiga toxin 2 (Escherichia coli O157:H7) (UniProt P09385+P09386); assay: E. coli 0.157:H7 Shiga Toxin SOP - stx2 screening assay; assay type: functional; design: scale not given: direction of the effect not stated beside the values; conditions: 30 µM

SMILES | Percent Effect [1] [%] | Percent Effect [2] [%]
CC(C)(C)c1nnc(CN2CCOC(Cn3cccn3)C2)o1 (stereo not drawn) | -6.74 | -2.05
Cc1nn(-c2ccccc2)cc1C(=O)N1CCCC(n2cccn2)C1 (stereo not drawn) | -5.22 | -27.4
CC(C)c1nc(C2CCCN(C(=O)c3ccc4[nH]cnc4c3)C2)no1 (stereo not drawn) | 2.42 | 0.178
COCCNC(=O)[C@@H]1CC[C@@H]2[C@@H](CCN2Cc2cnn(C)c2)O1 | 2.71 | -20.8
O=S(=O)(c1ccccc1)N1CCC2(CCCN2CC2CCCC2)C1 (stereo not drawn) | -2.77 | 9.27
O=C(NCc1ccccn1)[C@@H]1CCO[C@@H]2CCN(Cc3ccoc3)C[C@H]21 | 7.04 | 4.93
Clc1ccccc1-c1nc(CNC2CCc3ncnn3C2)cs1 (stereo not drawn) | -0.745 | -6.39
COc1ccc(C(=O)NCCCn2ccnc2)c(OC)n1 | -1.77 | -22.8
O=C(c1cc(F)ccc1F)C1CCN(C(=O)c2cccnc2O)CC1 | -2.36 | 27.8
CCc1nc(NCCCOC)c2c(n1)c(C)nn2C | -8.39 | -21.6
CN(Cc1cn2c(n1)CN(C(=O)CC1CC1)CC2)Cc1ccco1 | -0.868 | -5.93
Cc1ccoc1-c1nnc(CN2CCCC(Cn3cncn3)C2)o1 (stereo not drawn) | 1.01 | -16.9
CCOCCCn1c(NC(=O)c2scnc2C)nc2ccccc21 | -5.62 | -30.2
Cc1cn2nc(N3CCCC3CC(C)(C)C)sc2n1 (stereo not drawn) | 1.06 | 22.9
Fc1ccc(-c2n[nH]cc2-c2ccnc(NCCN3CCCC3)n2)cc1 | 8.63 | -50.2
CC(=O)c1cccc(S(=O)(=O)N2CSCC2C(=O)NCC(F)(F)F)c1 (stereo not drawn) | -1.82 | -13.6
Cc1cnn(C2CCCN(C(=O)Cc3ccc(-n4cccn4)cc3)C2)c1 (stereo not drawn) | -4.37 | 4.84
Cc1nn(C)c(N2CCOCC2)c1CNC(c1cccs1)C(C)C (stereo not drawn) | 1.8 | 25.3
O=C(N1CCCC1)N1CCc2ncnc(C3CCOC3)c2CC1 (stereo not drawn) | -0.956 | -10.8
Cn1cc(C2COC3(CCN(C(=O)c4ccc(F)cc4)CC3)C2)cn1 (stereo not drawn) | 0.474 | 4.34
Cc1cnn(CC2CCCCN2C(=O)c2cc(C(N)=O)cs2)c1 (stereo not drawn) | -2.6 | 1.14
O=C(C1CCOCC1)N1C[C@@H]2[C@@H](C1)OCC(=O)N2Cc1ccncc1 | -2.99 | -3.94
O=C(Nc1ncn(CC(=O)N2CCCCCC2)n1)C1CCCO1 (stereo not drawn) | -0.233 | 29.5

SMILES | Percent Effect [1] [%] | Percent Effect [2] [%]
COCC(=O)NCCn1ccc2c(OC)cccc21 | -1.31 | -26.2
O=C(C1CCOC1)N1CC[C@@H](O)[C@@H]1Cc1ccccc1 (stereo partly drawn) | -2.71 | -16.7
COc1ncc(C2CC(=O)NCc3nc4ccccn4c32)cn1 (stereo not drawn) | -1.4 | 15
c1cncc(OCC2CN(Cc3ccco3)Cc3nccn3C2)c1 (stereo not drawn) | -1.34 | -17.2
O=C(NCc1ccc(OCC2CC2)nc1)c1c(F)cccc1F | -0.03 | 0.72
O=C(CC1CCCC1)N1CCCC1c1nc(O)cc(-c2ccccn2)n1 (stereo not drawn) | -2.84 | -10.1
CC(=O)N1CCCC(Cc2cncc(Br)c2)CC1 (stereo not drawn) | -0.223 | -11
O=C(NCCCn1cncn1)N1CCCC(N2CCCC2)C1 (stereo not drawn) | 3.5 | 0.153
Cc1csc(CNC(=O)NC2CCN(c3ncccn3)CC2)n1 | 2.39 | -1.46
Cc1oc(C)c(C(=O)NCc2cccc(NC(=O)CN(C)C)c2)c1C | -5.4 | -39.7
NC(=O)c1ccc(S(=O)(=O)NC2CCN(Cc3ccccc3)C2=O)cc1 (stereo not drawn) | -5.17 | 5.52
Cc1nc(N2CCN(C(=O)c3ccc(O)cc3)CC2)c2cnn(C)c2n1 | -1.05 | 3.77
COc1ccc(C(=O)N2Cc3c(Cn4ccnc4)nn(C)c3C2)cc1 | -10.7 | -6.82
CCn1cc(NC(=O)NCC(c2cccc(F)c2)N(C)C)cn1 (stereo not drawn) | -4.28 | 21.4
Cc1cc(C)n(C2CCCN(C(=O)c3c(C)c(C)n[nH]c3=O)C2)n1 (stereo not drawn) | -2.4 | 2.19
Cc1cc(C)n(C2CCCN(C(=O)CCNS(C)(=O)=O)C2)n1 (stereo not drawn) | -0.16 | -20
O=C(CN1CCC(c2ccnn2CCO)CC1)NCc1cccs1 | -1.91 | -10
CC(NC(=O)CCC(=O)c1cccs1)c1nnc2n1CCCCC2 (stereo not drawn) | 3.67 | 18.5
CC(C)C(=O)NCC(=O)N(C)C1CCCN(CCc2ccccc2)C1 (stereo not drawn) | -0.948 | -14.4
c1ccc(-c2cnc(CNCC3CCCN3c3cccnn3)o2)cc1 (stereo not drawn) | 1.15 | 11.4
COc1ncccc1C(=O)N1CCN(C(=O)Cc2ccccn2)CC1 | 4.26 | -53.3
COC(=O)CCNC(=O)c1ccoc1CN1c2ccccc2CC1C (stereo not drawn) | 0.0912 | -1.74
CCN(C)c1ncnc2c1CCN(Cc1ccoc1)CC2 | 5.11 | -28.5

SMILES | Percent Effect [1] [%] | Percent Effect [2] [%]
O=C(NCCc1ccccc1)C1CCCN(c2ccc3nncn3n2)C1 (stereo not drawn) | -2.08 | -7.24
COCCn1ccnc1C1CCCN(C(=O)CSCC2CC2)C1 (stereo not drawn) | -2.09 | 12.8
CCN(CCNC(=O)c1ccccc1OCCOC)C1CC1 | -0.655 | -72
CCc1nnc(CN(C)c2nc(C3CCCC3)nc3c2cnn3C)o1 | -4.57 | 13.2
Cc1noc(C2CCN(C(=O)CCc3nccs3)CC2)n1 | -2.48 | -79.2
CC1CN(C(=O)CN(Cc2ccccc2Br)C2CC2)CCO1 (stereo not drawn) | 2.59 | 29.2
CCc1nnsc1C(=O)N1CCCN(Cc2nccn2C)CC1 | 1.58 | 15.5
COc1cc(CNCc2ccnc(N3CCOCC3)c2)cc(Cl)c1OC | 6.73 | 24.1
Cc1cc(C(N)=O)ccc1NC(=O)c1nc(N2CCCC2)ncc1Cl | 1.84 | -35.5
O=C(NCCCN1CCOCC1)c1cc(-c2ccco2)[nH]n1 | -0.98 | -21.1
Cc1nc(C)n(CC2CCCN(c3ncnc4c3CCC4)C2)n1 (stereo not drawn) | 2.14 | 15.3
COc1cccc2c1OCC(C(=O)N(C)CCCc1cnn(C)c1)C2 (stereo not drawn) | 9.43 | -7.98
CCc1cnc(CN(C(C)=O)C2CCN(CCc3cccs3)C2)o1 (stereo not drawn) | -1.49 | 21.4
CC(CNc1cncc(-n2cccn2)n1)N(C)c1ccccc1 (stereo not drawn) | 2.34 | 7.51
COCCN1CC(C(=O)NCc2ccnc(-n3cccn3)c2)CC1=O (stereo not drawn) | -0.544 | -36.8
Cc1cc(C(C)C(=O)N2CCCN(Cc3cscn3)CC2)c(C)o1 (stereo not drawn) | -4.75 | 19.4
FC1(F)CCN(Cc2cccnc2)CC12CCN(c1ccccn1)C2 (stereo not drawn) | 1.91 | 4.74
CO[C@H]1CCN(Cc2cccc(C)n2)[C@@H]2CN(Cc3cccnc3)C[C@H]12 | -0.57 | -14.4
CCCc1nc(CN2CCN(CC(O)c3ccccc3)CC2)no1 (stereo not drawn) | -4 | -3.05
CN(Cc1cnn(C)c1)C(=O)NC1CCN(c2ncccn2)CC1 | -1.27 | 10.9
CC(C)(C)c1nc(CN(Cc2cccs2)C2CCS(=O)(=O)C2)no1 (stereo not drawn) | 1.32 | 24.2
COC(=O)c1cccn1C1CCN(CC(=O)NC2CCCCC2)CC1 | -1.64 | 1.4
Cc1cc(O)c(OCC(=O)/N=c2\[nH]cc(C)s2)cn1 | -2.4 | -6.58
